High-throughput results (PubChem BioAssay)
MITF primary: inhibitors of human MITF | AID 1259374 | O75030 | inhibition, % at 2.6 µM | actives 0.91% (n = 650,000) | AlphaScreen MITF homodimerization, bead proximity signal; in the data active = inhibition above about 50%;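 also: 0% = vehicle wells with protein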
TEAD-YAP block: TEAD-YAP interaction inhibition. AID 1259422. inhibition, % at 9.12 µM. HEK-TIYL cells, TEAD-Gal4/YAP UAS-luciferase luminescence. actives 1.4% (n = 640,000); in the data active = inhibition above about 32%;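 also: 0% = median of test compound wells and 100% = reference inhibitor wells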
GPR151 activ: human GPR151 activation; Q8TDV0; PathHunter beta-arrestin GPR151 cells, luminescence; activation, % at 11.2 µM; actives 1% (n = 650,000); in the data active = activation above about 4.9%;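 also: 0% = median of compound wells and 100% = cells with positive control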
FBW7 activator: activators of human E3 ligase FBW7; Q969H0; AlphaScreen FBW7–phospho-cyclin E peptide binding, activator screen; normalized activity (activation), % at 26.1 µM; actives 0.13% (n = 650,000); AID 1259310; in the data active = normalized activity above about 1.9%;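 also: purified mutant Fbw7 with reduced substrate affinity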
Target sequence (Q969H0 whole entry, looked up): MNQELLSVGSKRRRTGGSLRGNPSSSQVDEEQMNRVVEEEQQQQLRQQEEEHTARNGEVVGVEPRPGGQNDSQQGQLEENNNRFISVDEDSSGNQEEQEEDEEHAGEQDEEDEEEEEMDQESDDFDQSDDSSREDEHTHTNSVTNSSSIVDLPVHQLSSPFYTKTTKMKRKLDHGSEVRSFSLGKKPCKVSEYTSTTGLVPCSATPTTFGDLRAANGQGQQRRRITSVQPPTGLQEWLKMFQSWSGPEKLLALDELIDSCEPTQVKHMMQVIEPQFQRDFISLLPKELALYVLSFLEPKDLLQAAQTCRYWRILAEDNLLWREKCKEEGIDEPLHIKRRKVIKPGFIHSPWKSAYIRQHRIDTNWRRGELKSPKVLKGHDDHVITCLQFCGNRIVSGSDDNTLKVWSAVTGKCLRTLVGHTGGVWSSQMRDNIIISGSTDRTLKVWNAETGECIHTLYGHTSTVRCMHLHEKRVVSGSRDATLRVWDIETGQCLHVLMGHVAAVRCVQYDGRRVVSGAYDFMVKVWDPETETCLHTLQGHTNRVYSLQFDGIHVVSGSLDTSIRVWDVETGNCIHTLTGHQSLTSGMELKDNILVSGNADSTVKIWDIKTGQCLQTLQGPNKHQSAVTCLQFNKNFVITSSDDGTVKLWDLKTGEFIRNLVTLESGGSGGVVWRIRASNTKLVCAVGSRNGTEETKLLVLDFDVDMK
MITF inh conf: confirmation of human MITF inhibitors; AlphaScreen MITF homodimerization, biotin/His-MITF beads; shares compounds with MITF primary; inhibition, % at 2.6 µM; actives 16% (n = 4,700); AID 1259372;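 active = inhibition above a cutoff derived from the DMSO control wells, cut at about 28% in these data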;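 also: 0% = MITF dimer wells with DMSO only; inhibitors lower the bead chemiluminescence by keeping MITF from dimerizing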
AS interf DR: optically interferes with AlphaScreen signal in dose response | AlphaScreen optical interference counterscreen, cell-free | IC50, µM | shares compounds with MITF primary | actives 6% (n = 480); call rule not given here
AS interf ctr: AlphaScreen optical interference, counter-screen | inhibition, % at 2.6 µM | shares compounds with MITF primary | LysRS AlphaScreen counterscreen, signal interference, triplicate | actives 7.6% (n = 4,700);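 active = inhibition above a cutoff derived from the DMSO control wells, cut at about 30% in these data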
* marks the source's active call; other numbers are inactive results; nt = no result given. In the library only some 3.4% were active in any assay of this set; here they are far more common.

SMILES | MITF primary | TEAD-YAP block | GPR151 activ | FBW7 activator | MITF inh conf | AS interf ctr | others
NC(=O)CSc1nc2c(oc3ccccc32)c(=O)n1-c1ccccc1 | 7 | 5 | -1 | 1 | nt | nt
CCCCCCOc1ccc(C(=O)Nc2nc3ccccc3s2)cc1 | 9 | 7 | 0 | 0 | nt | nt
O=S(=O)(Cc1ccc(F)cc1)NCC(c1ccsc1)N1CCOCC1 (stereo not drawn) | 78* | 6 | 0 | 0 | -2 | -1
O=S(=O)(c1ccc(Br)cc1)n1c(SCc2cccc(F)c2)nc2ccccc21 | 110* | -58 | 0 | 0 | -11 | -7
CCOC(=O)c1oc2ccccc2c1NC(=O)c1ccccc1C | 11 | -2 | 0 | 0 | nt | nt
COc1ccc(CN2CCN(Cc3ccc(OC)c(OC)c3)CC2)cc1 | 74* | 18 | 0 | 0 | -8 | -2
Fc1ccc(CN2CCN(Cc3ccc4c(c3)OCO4)CC2)c(F)c1 | 61* | 0 | -1 | 0 | 0 | 6
O=S(=O)(c1ccccc1)N1CCN(Cc2cccc(Cl)c2)CC1 | 64* | 2 | 0 | 0 | 8 | 19
CC(C)(C)C(=O)NC(=S)N1CCOCC1 | -8 | -3 | 1 | 0 | nt | nt
Cc1cc(C(=O)NNC(=S)NC(=O)/C=C/c2ccccc2Cl)n[nH]1 | 72* | -46 | 0 | 0 | 34* | 70*
O=c1c2sccc2nc(SCc2ccc([N+](=O)[O-])cc2)n1-c1cccc(Cl)c1Cl | 12 | -3 | 1 | 0 | nt | nt
Cc1cc(S(=O)(=O)NC2CCCCC2C)ccc1F (stereo not drawn) | -6 | -10 | 2 | 0 | nt | nt
COc1ccccc1C(=O)N1CCN(Cc2ccc(Cl)cc2)CC1 | 55* | 11 | 0 | 0 | 1 | 1
O=C(CSc1nc2[nH]ncc2c(=O)n1-c1ccc(Br)cc1)NCc1cccs1 | 54* | 9 | 0 | 0 | -9 | -10
C/C=C/c1ccc(OCCCCNCCN(C)C)c(OC)c1 | -34 | 0 | 0 | 0 | nt | nt
Cc1cccc(Nc2nc(-c3ccc(O)cc3)cs2)c1 | 67* | -46 | -1 | 0 | 8 | 21
COc1cc(C=O)ccc1OCc1ccc(C(=O)O)cc1 | -13 | -7 | 1 | 0 | nt | nt
C/C(=N/NC(N)=O)c1cc(C(C)(C)C)cc2c1CCC2(C)C | 5 | -11 | 2 | 0 | nt | nt
COC(=O)c1c(NC(=O)c2ccc([N+](=O)[O-])o2)sc(Cc2ccc3c(c2)OCO3)c1C | 55* | 2 | 2 | 0 | 47* | 15 | AS interf DR=>6.4
Cc1cccc(-n2c(=O)c3cc4c(=O)n(-c5cccc(C)c5)c(=O)c4cc3c2=O)c1 | 6 | 11 | 2 | 0 | nt | nt
N[C@@H](Cc1ccc(Br)cc1)C(=O)N1CCC(C(=O)Nc2ccncc2)CC1 | 12 | 2 | 1 | 0 | nt | nt
Cc1cccc(C)c1OCCCCn1ccnc1 | 70* | 6 | 0 | 0 | -5 | -4
CCOC(=O)C1CCCN(C2CC(=O)N(c3ccc(F)cc3)C2=O)C1 (stereo not drawn) | -2 | 5 | 0 | 0 | nt | nt
COc1ccc(OC)c(CN2CCN(Cc3cc(OC)c(OC)c(OC)c3)CC2)c1 | 68* | -10 | 1 | 0 | 9 | 15
CC1CC(C)CN(c2ncnc3c2cnn3-c2ccccc2)C1 (stereo not drawn) | 8 | -56 | 2 | 0 | nt | nt
SMILES | MITF primary | TEAD-YAP block | GPR151 activ | FBW7 activator | MITF inh conf | AS interf ctr | others
Cc1sc(NC(=O)c2ccc(S(=O)(=O)N(C)c3ccccc3)cc2)nc1-c1ccccc1 | 0 | 2 | 3 | 0 | nt | nt
CC(=O)c1ccc(OCc2cc(C(=O)N(C)C(C)c3ccon3)no2)cc1 (stereo not drawn) | -19 | 2 | -2 | 0 | nt | nt
C=CCn1c(SCC(=O)c2ccccc2)nc2sc3c(c2c1=O)CCCC3 | 14 | -5 | 1 | 0 | nt | nt
CN(CC(=O)O)C1=N/C(=C/C=C/c2ccccc2)C(=O)N1 | 3 | -5 | 1 | 0 | nt | nt
Cc1ccc(S(=O)(=O)N2CCN(Cc3ccccc3[N+](=O)[O-])CC2)cc1 | 78* | 1 | 3 | 0 | 9 | 15
CCN(CC)CCCNCc1ccc(Cl)cc1 | 51* | -9 | 0 | 0 | -5 | 0
Cc1cccc(N2C(=O)c3ccc(Cl)cc3C2=O)n1 | -8 | -2 | 0 | 0 | nt | nt
C=CCc1ccccc1OCCCCN1CCN(C)CC1 | 57* | -4 | 0 | 0 | -7 | -4
COc1ccc(Cl)cc1-n1c(SCc2ccccc2F)nc2[nH]ncc2c1=O | -2 | -11 | 1 | 0 | nt | nt
CCc1n[nH]c(=S)n1N=C1CCC(C)CC1 (stereo not drawn) | 59* | 2 | 1 | 0 | -1 | -2
COCCCNc1ccc([N+](=O)[O-])cc1C(=O)Nc1cccc(C)n1 | 52* | 0 | -1 | 0 | 8 | 10
CCOC(=O)C1=C(C)N=c2s/c(=C\c3ccc(-c4ccc(C(=O)O)cc4)o3)c(=O)n2C1c1ccccc1OC (stereo not drawn) | -12 | 0 | 2 | 0 | nt | nt
COc1ccc(OC)c(CN(C)CCc2ccccn2)c1 | 40 | -1 | 3 | 0 | nt | nt
Oc1c(Br)cc(CN2CCCCC2)c2cccnc12 | 92* | 66* | 0 | -1 | 112* | 101*
Cc1ccc(OCC(=O)N2CC3(C)CC2CC(C)(C)C3)c([N+](=O)[O-])n1 (stereo not drawn) | 51* | 6 | 1 | 0 | -9 | -3
COc1cc(N)ccc1NC(=O)CSc1ncnc2sc3c(c12)CCCC3 | 79* | 6 | 1 | 0 | 8 | 22
O=C(N1CCN(Cc2ccccc2)CC1)C12CC3CC(CC(O)(C3)C1)C2 | 53* | -3 | 1 | 0 | 13 | 10
CCN1CCN(C2CCN(Cc3cc(OC)ccc3OC)CC2)CC1 | 61* | 10 | 0 | 0 | -5 | -6
O=C(/C=C/c1ccco1)NCc1cccc(CNC(=O)/C=C/c2ccco2)c1 | 74* | 4 | 2 | 0 | 82* | 16 | AS interf DR=>6.5
CCOC(=O)N1CCc2c(sc(NC(=O)c3ccc(S(=O)(=O)N(CC)CC)cc3)c2C(=O)OC)C1 | 5 | 1 | 1 | 0 | nt | nt
Nc1nc(CC(=O)NNC(=O)c2ccc(F)cc2)cs1 | 11 | 8 | 0 | -1 | nt | nt
CCCOc1ccc(OCCCNC(C)CC)cc1 (stereo not drawn) | 23 | 8 | 0 | 0 | nt | nt
N#C/C(=C\c1ccccc1Cl)c1nc(-c2cccc(Br)c2)cs1 | 4 | -12 | 0 | 0 | nt | nt
O=C(NCc1ccc(F)cc1)C1CC(=O)N(c2ccc(F)cc2)C1 (stereo not drawn) | 73* | -4 | -1 | 0 | 9 | 14
O=C([C@@H]1C[C@@H]2C=C[C@H]1C2)N1CCC(c2ccnc(-c3ccccc3)n2)CC1 | 10 | -1 | 0 | 0 | nt | nt
O=C(Cn1ccccc1=S)c1ccccc1 | 63* | 8 | -1 | 0 | 6 | 10
CCOc1cc(C2C(C#N)=C(N)OC3=C2C(=O)CC(c2ccco2)C3)cc([N+](=O)[O-])c1O (stereo not drawn) | 6 | -13 | -1 | 0 | nt | nt
CCS(=O)(=O)N1CCN(C2CCCC2)CC1 | 34 | -3 | 3 | 0 | nt | nt
